Sampled rows, rich in hits. Any-hit rate of the full collection: about 2.8%.
S16 F2sN tox: cytotoxicity in S16 Pmp22-F2sN Schwann cells; S16 Pmp22-F2sN Schwann cells viability, CellTiter-Glo, 24 h; Potency, µM (highest dose often 57.5 µM), without a hit: at the top dose activity change, negative = cytotoxicity, actives largely listed as cytotoxic; 43,000 compounds, 0.48% hits; AID 1508642; further: potency means the concentration at half of the fitted maximal effect; on the % scale 0 is the no-effect control and ±100 the full control effect; nearly all actives have a fitted effect of over 65% in size
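S16 Schwann cells carrying the Pmp22-F2sN reporter, seeded in 1536-well format, were exposed to library compounds for 24 h at 37C. Viability was read as CellTiter-Glo luminescence after 15 min at room temperature.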
GALC G270D act: enhancers of human galactocerebrosidase G270D mutant activity in cells. 145M-Twi-hGALC-G270D cells (Twitcher mouse brain line with human GALC G270D), HMU-beta-Gal fluorescence, 48 h. P54803. 45,000 compounds, 0.1% hits. Potency, µM (top dose mostly 57.5 µM), most hits filed as activators; further: potency means the concentration at half of the fitted maximal effect; 0% is about no effect; nearly all actives have a fitted effect of over 65% in size
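Brain-derived Twitcher mouse 145M-Twi cells stably expressing human GALC-G270D or wild-type GALC, treated live, then residual GALC activity read by fluorescence of HMU-b-Gal substrate (0.1 mM final) in citrate-phosphate buffer pH 5.2 with sodium taurocholate. Signal increase indicates enhancement.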
PMP22 txn: modulates PMP22 transcription in S16 Schwann cells; 43,000 compounds, 2% hits; S16 Pmp22-F2sN Schwann cells, FLuc/NLuc coincidence luminescence, 24 h; Potency, µM (titrated, usually from 57.5 µM), inactives show at the top dose activity change, negative = inhibition, hits mostly inhibitors; active means clear falling dose curves in both reporters; inconclusive means both reporters move, but less clearly or upward; inactive means either reporter flat; the % is the NLuc reporter signal; further: potency means the concentration at half of the fitted maximal effect; on the % scale 0 is the no-effect control and ±100 the full control effect
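Reporter cells (S16 Pmp22-F2sN, 500–1,000 per well) exposed to compounds for 24 h, 37C, 5% CO2; lysis with FLuc read after 10 min, then Stop&Glo and NLuc read after 10 min.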
mTORC1 inh: mTORC1 pathway inhibition measured by phospho-rpS6; 44,000 compounds, 0.78% hits; Potency, µM (titrated, usually from 38.3 µM), for inactives: top-dose activity change, negative = inhibition, actives largely listed as inhibitors; Tsc2-/- p53-/- MEF, phospho-rpS6 immunofluorescence/PI, 24 h;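 further: potency means the concentration at half of the fitted maximal effect; plate controls were DMSO for no effect and rapamycin for full effect; nearly all actives have a fitted effect of over 50% in size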
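Tsc2-/-, p53-/- mouse embryonic fibroblasts (empty-vector line) exposed to compound 24 hrs at 37 C, fixed, immunostained for phospho-rpS6 and counterstained with propidium iodide. Acumen laser scanning gives % positive cells from Alexa 488/PI ratio, thresholded using 7.5 nM rapamycin; PI count gives viability.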
NLuc saturating: inhibits NanoLuc at saturating substrate, PMP22 counter-screen. Secreted NLuc enzyme (filtered S16 cell medium), Nano-Glo luminescence. Potency, µM (top dose mostly 57.5 µM), without a hit: at the highest dose activity change, negative = inhibition, actives largely listed as inhibitors. 690 compounds, 4% hits. shares compounds with PMP22 txn. AID 1508638; further: potency means the concentration at half of the fitted maximal effect; on the % scale 0 is the no-effect control and ±100 the full control effect
NLuc Km ctr: NanoLuc inhibition at Km substrate, PMP22 artifact check | Potency, µM (series often up to 57.5 µM), inactives show at the top dose activity change, negative = inhibition, hits mostly inhibitors | shares compounds with PMP22 txn | 690 compounds, 5% hits | secreted NLuc enzyme, coelenterazine luminescence, Km conditions; further: potency means the concentration at half of the fitted maximal effect; on the % scale 0 is the no-effect control and ±100 the full control effect
FLuc ctr PMP22: counter-screen for PMP22 expression modulators: firefly luciferase inhibition; 690 tested, under 10 active; AID 1508640; Potency, µM (titrated, usually from 57.5 µM), for inactives: top-dose activity, negative = inhibition, hits mostly inhibitors; shares compounds with PMP22 txn; purified P. pyralis FLuc, luminescence, 10 min; further: % of control where 0% means no effect
Target sequence (P08659 whole entry, looked up): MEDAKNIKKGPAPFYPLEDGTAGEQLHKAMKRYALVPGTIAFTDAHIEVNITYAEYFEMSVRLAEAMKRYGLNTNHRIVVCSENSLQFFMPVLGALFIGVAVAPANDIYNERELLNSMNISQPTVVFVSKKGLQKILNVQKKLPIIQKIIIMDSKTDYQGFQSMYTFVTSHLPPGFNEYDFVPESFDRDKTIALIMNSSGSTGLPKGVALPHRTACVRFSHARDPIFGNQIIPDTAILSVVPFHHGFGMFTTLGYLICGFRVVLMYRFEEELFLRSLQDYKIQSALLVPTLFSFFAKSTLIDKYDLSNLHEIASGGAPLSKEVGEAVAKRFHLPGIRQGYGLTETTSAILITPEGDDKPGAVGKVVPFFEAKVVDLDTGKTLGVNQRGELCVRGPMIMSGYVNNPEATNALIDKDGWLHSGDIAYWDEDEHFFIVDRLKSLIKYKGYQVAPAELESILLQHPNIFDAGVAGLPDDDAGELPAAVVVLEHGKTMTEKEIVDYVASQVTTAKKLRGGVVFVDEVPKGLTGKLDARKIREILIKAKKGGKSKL
S16 F2sN tox cnf: confirmation of cytotoxicity in S16 Pmp22-F2sN Schwann cells (luciferase reporters placed in the Pmp22 gene); S16 Schwann cells viability, CellTiter-Glo ATP luminescence, 24 h; shares compounds with PMP22 txn; 690 compounds, 7% hits; Potency, µM (top dose mostly 57.5 µM), for the others: at the top dose activity change, negative = viability loss, usual class: cytotoxic; AID 1508641; further: potency means the concentration at half of the fitted maximal effect; on the % scale 0 is the no-effect control and ±100 the full control effect
PMP22 txn cnf: PMP22 transcription modulation, confirmatory | 690 compounds, 22% hits | shares compounds with PMP22 txn | Potency, µM (top dose mostly 57.5 µM), without a hit: top-dose activity change, negative = inhibition, usual class: inhibitors | S16 Schwann cells Pmp22-F2sN, dual luciferase, 24 h; active means clear falling dose curves in both reporters; inconclusive means both reporters move, but less clearly or upward; inactive means either reporter flat; the % is the FLuc reporter signal; further: potency means the concentration at half of the fitted maximal effect
PMP22 prot conf: confirmation of modulators of rat PMP22 protein expression | AID 1508647 | Potency, µM (doses to about 27.9 µM), for the others: at the top dose activity change, negative = inhibition, usual class: inhibitors | shares compounds with PMP22 txn | 95 tested, under 10 active | S16 Schwann cells Pmp22-HiBiT, luminescence, 48 h
Target sequence (P25094 whole entry, looked up): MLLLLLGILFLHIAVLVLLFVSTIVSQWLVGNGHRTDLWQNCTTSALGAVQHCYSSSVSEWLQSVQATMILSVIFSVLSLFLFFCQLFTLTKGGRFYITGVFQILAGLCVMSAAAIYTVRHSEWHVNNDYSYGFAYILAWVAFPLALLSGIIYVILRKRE
* marks the source's active call; other numbers are inactive results; i = inactive; ? = inconclusive; / = no result shown. Unless noted, the call rests on the fitted dose curve; in most records, active means well fitted curve in the direction sought with a large enough effect; inconclusive means small, poorly fitted or top-dose-only effect, or another doubt; inactive means no such curve, though single readings can be large; an effect the other way counts as inactive or inconclusive.

SMILES	S16 F2sN tox	GALC G270D act	PMP22 txn	mTORC1 inh	NLuc saturating	NLuc Km ctr	FLuc ctr PMP22	S16 F2sN tox cnf	PMP22 txn cnf	others
COc1ccc(NC(=O)CSc2nc(-c3ccco3)cc(C(F)(F)F)n2)cc1	1%	i	?	-20%	-2%	7%	4%	10%	23%
OC[C@H]1O[C@@H](OCCc2ccc(O)cc2)[C@H](O)[C@@H](O)[C@H]1O	/	i	/	/	/	/	/	/	/
O=S(=O)(c1ccc(Cl)cc1)c1nnn2c1nc(N1CCCCC1)c1sccc12	2%	i	?	0%	?	1%	5%	6%	?
CCc1ccccc1NC(=O)Cn1c(=O)oc2ccccc21	5%	i	-28%	-10%	/	/	/	/	/
CCN(CC)c1ccc(NC(=O)CCCN2C(=O)C(c3ccccc3)Oc3cccnc32)c(C)c1 (stereo not given)	8%	i	15µM*	-14%	-10%	?	-9%	-17%	?
CCOC(=O)c1cccc(NC(=O)c2cc3cc4ccc(C)cc4nc3s2)c1	13%	i	11µM*	-2%	-5%	0%	-17%	?	19µM*
Cc1cc(C)c(/C=C/c2onc(C)c2S(=O)(=O)N2CCC(C(=O)Nc3ccc(Cl)c(C(F)(F)F)c3)CC2)c(C)c1	?	i	?	-14%	/	/	/	/	/
Cc1ccc(S(=O)(=O)c2nnn3c2nc(N2CCCCC2)c2sccc23)cc1	9%	i	?	1%	/	/	/	/	/
CC1CCN(C(=O)CCS(=O)(=O)c2cc3c(cc2Cl)NC(=O)CO3)CC1	13%	i	-55%	-5%	-12%	3%	-17%	-6%	-27%
COCCNc1oc(-c2ccc(COc3ccc(OC)cc3)o2)nc1C#N	-15%	i	?	-12%	?	-6%	-18%	?	-11%
COc1cccc2c1cc1c(=O)n(CC(=O)N3CCC(C)CC3)nc(C)n12	12%	i	-7%	1%	/	/	/	/	/
CCCS(=O)(=O)c1ncc(Cl)c(C(=O)Nc2c(C(=O)Nc3ccccc3)oc3ccccc23)n1	?	i	7.1µM*	2.1µM*	-13%	1.4µM*	6%	17µM*	8.2µM*
Cc1[nH]c2ccccc2c1C1(O)C(=O)N(Cc2ccccc2Cl)c2ccccc21 (stereo not given)	2%	i	?	?	/	/	/	/	/
COC(c1ccccc1)(c1ccccc1)[C@H](Oc1nc(C)cc(C)n1)C(=O)O	/	i	/	/	/	/	/	/	/
Clc1ccc(C(Cn2ccnc2)OCc2ccc(Sc3ccccc3)cc2)c(Cl)c1 (stereo not given)	/	i	/	/	/	/	/	/	/
O=C(O)CCC(=O)N1CCc2cc(S(=O)(=O)NCc3ccc(F)cc3)ccc21	-1%	i	-3%	0%	/	/	/	/	/
Cc1cccc(Nc2nc3c(S(=O)(=O)c4ccc(Br)cc4)nnn3c3ccsc23)c1C	-4%	i	12µM*	5%	-17%	?	11%	7%	?
Cc1ccc(S(=O)(=O)c2nnn3c2nc(N2CCOCC2)c2sccc23)cc1C	-8%	i	13µM*	-9%	?	0%	-9%	1%	-45%
COc1ccc(-c2noc(CSc3nnc(-c4ccncc4)n3-c3ccc(C)cc3)n2)cc1	-23%	i	8.9µM*	-4%	?	?	-12%	-24%	3.7µM*	PMP22 prot conf=?
COc1ccccc1Nc1ncnc2scc(-c3ccc(F)cc3)c12	-28%	i	18µM*	11%	-8%	4%	7%	-2%	-49%
CCOC(=O)c1ccc(-c2ccc(/C=C(\C#N)C(=O)Nc3cccc(C)c3)o2)cc1	3%	i	?	-7%	?	-9%	0%	-18%	17µM*
Cc1ccc(S(=O)(=O)c2nnn3c2nc(NC2CCCCCC2)c2sccc23)cc1C	1%	i	20µM*	-9%	?	-4%	-8%	6%	16µM*	PMP22 prot conf=?
COc1ccc(OCC(=O)NCc2ccc3c(c2)CCN3C(=O)c2cccc(C)c2)cc1	-22%	i	20µM*	?	?	-19%	-21%	-13%	?
COC(=O)c1cc(Cl)ccc1NS(=O)(=O)C(F)(F)F	/	i	/	/	/	/	/	/	/
CCOC(=O)c1ccc(N2C(=O)c3n[nH]c(-c4ccco4)c3C2c2ccc(O)c(OC)c2)cc1 (stereo not given)	-22%	i	11µM*	?	?	?	5%	4%	19µM*
CN(C)CCNC(=O)c1ccc(Cn2c(=O)c3cccn3c3cccnc32)cc1	-6%	i	11µM*	?	-5%	?	6%	31%	-31%
COCCn1c(SCc2ccccc2F)nc2c([nH]c3ccccc32)c1=O	1%	i	11µM*	-6%	-6%	0%	6%	-21%	?
Cc1cc(=O)oc2c3c(ccc12)OCN(Cc1ccccc1Cl)C3	8%	?	-29%	-4%	/	/	/	/	/
CCC1=Nc2cc(C(=O)NCCN(CC)CC)ccc2Sc2ccccc21	-12%	i	17µM*	?	-19%	0%	-6%	-28%	?
Cc1nc2sccn2c(=O)c1S(=O)(=O)Nc1ccc(N2CCOCC2)c(Cl)c1	-16%	i	?	-2%	/	/	/	/	/
